The supplement of paper PMC11417369
± gives the standard deviation of the averaged measurements. Over roughly 25,000 sequences, “ln(normalized median fluorescence intensity)” has its median near 7.9; the highest 2% begin near 11. Shown is part of a subset that was picked to be rich in the highest values.

The sequences below were run on PfAP2-I AP2 domain 3 (GST-tagged) (assay: gcPBM binding intensity (ln(normalized median fluorescence intensity)); higher = stronger DNA binding).
Summary of the method: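 After 1 h on an Agilent 4 × 180k array of primer-extended double-stranded 36-bp intergenic genomic probes and negative controls, bound GST-tagged P. falciparum DNA-binding domains were detected with Alexa488 anti-GST antibody and scanned at 488 nm. The domains had been expressed in E. coli, and binding took place in 1× PBS with 1% milk, 0.2 mg/ml BSA, 0.5% salmon testes DNA and 0.03% Triton X-100. Binding intensity is the highest Masliner-normalised natural-log median intensity across replicate spots of either probe orientation.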

Sequence | gcPBM binding intensity (ln)
ATCAACATTATGGTTAGTACTTAGTGAATTGTTAAT [XGTACX_site4926] | 7.63 ± 0.59
GCACACATATAATAATGTACATATATATATTTAAAA [XGTACX_site4561] | 7.96 ± 0.44
TATAAGAGGATATATACACACAAAAATATGTACAGT [CACACA_site6885] | 7.92 ± 0.52
TAGGCGTTTAATAAAAGTACCCACACATATATTATT [XGTACX_site1932] | 7.68 ± 0.49
TGTATATATTTGTGCACACCAAAGTTTGATTTTATT [CACACA_site1860] | 10.9 ± 0.099
TAAAATTTGTACATAGTGCAATTTTTTTTTTTTTTT | 9.81 ± 0.099
AGACAAAATGTTTGAAGTACTTTTTATCAAATTAAA [XGTACX_site8885] | 7.66 ± 0.2
TGTAGAAATGGGTGCACACACATATAAAATCTATAT [CACACA_site7224] | 10.4 ± 0.59
ATACTTTTAATATGCACATGCAAATATGAAATATCG [TGCATGCA_site603] | 9.22 ± 0.39
TATTTTTTTTTATTTTTTTTTATTTTGTTTTTTTAT [TGCATGCA_negctrl_site315] | 7.32 ± 0.52
GAATAATATGGACATACACACATATACATACCTATA [CACACA_site7075] | 8.07 ± 0.59
TTGTACAAAAATAATGCACACTATATCAAGTTTTTT [CACACA_site5898] | 10.9 ± 0.7
ATATATTTGATAAGAGTGCACAAATACATACATACA [GTGCAC_site9704] | 10.94 ± 0.071
TTTAAAATAAATTAATAGAACAAAAATAAAATGATT [GTGCAC_negctrl_site375] | 7.78 ± 0.67
AACTCATAGCGGTGTGCACACAAAAAATTAAAAAAA [CACACA_site3033] | 9.9 ± 0.2
ATTTATAATATTCAAGTGCATATATATTTTTTACTT | 9.57 ± 0.14
TTTTGGCTTCTAATATTATACAAAATGGTAAGGAAA [TGCATGCA_negctrl_site169] | 7.94 ± 0.4
CATATTATTATTTTGGTGCATACTTATATATATTTT | 9.53 ± 0.085
TTGTTTTCTTTTTCTTTTCTTTTTCTTTTTTCTTTT [GTGCAC_negctrl_site629] | 7.55 ± 0.73
TATAAGAATGACAAGTGTACATATCAAATATATTAG [XGTACX_site7113] | 7.77 ± 0.38
GAAAAAAAAATATCTTGTACTTACATAACTATTGGT [XGTACX_site5326] | 7.61 ± 0.5
AAATATTATAAAAAGGTGCATTTTTATTATATGAGT | 10.5 ± 0.35
ACTCAAACCTTTAGAGTGCAAAAAAAAAAAAAAAAA [GTGCAC_site9952] | 10 ± 0.21
CACAAAATAAATTAAACACACAACATCATAGATGTA [CACACA_site4619] | 7.21 ± 0.54

Sequence | gcPBM binding intensity (ln)
TGTTTTTCATAGTGCACACATAACCAAAAATAGTAT [CACACA_site3150] | 11.5 ± 0.67
GTATATCATTTTGGGGTGCTTAAAAATAATGAATAC | 10.4 ± 0.46
TTCATAATAAAAAGGTGTACATATATATATATATAT [XGTACX_site2829] | 9.71 ± 0.2
GGTTATAACCCACATGCACACGTAAATAAATATTAT [CACACA_site5992] | 8.77 ± 0.3
AAAATTATGCAGTAGGTGCAATACCCTCGGCTTTTT [GTGCAC_site9556] | 11.1 ± 0.64
TCAAAAATTTATATAGTGCAATATATATATAATGTA | 10.6 ± 0.72
TTTTGTTATAAATAATGTACATATTTATTTAAAATT [XGTACX_site6610] | 7.69 ± 0.38
CCATTATACACAATATGTACATATATATAATCATTT [XGTACX_site7942] | 8.04 ± 0.43
CATATGCATACTATACGTACATATGTATATAATATA [XGTACX_site7738] | 8.03 ± 0.42
TTAACAAATAAATGCACACATATATATAAATAATAT [CACACA_site28] | 9.52 ± 0.35
GGTATTTTCACATATAGTACACAAAAATAAAATAAA [XGTACX_site2139] | 8.48 ± 0.099
GATATAATGTGTTTGGTATTCTTGATAGATAGTTTT [CACACA_negctrl_site1711] | 7.7 ± 0.47
TTGATATATAATAATACACACTTACATAATTAATTA [CACACA_site4320] | 7.88 ± 0.37
TAAAATATGTCATGGGTGCTTCTTTTTATACCTATG [GTGCAC_site9888] | 8.49 ± 0.38
TATATTTATTATAACACACACATATAAATATTATAG [CACACA_site6726] | 7.95 ± 0.48
AATGTCCTTATTTGCACACACACATATAAGAAATTT [CACACA_site3186] | 9.91 ± 0.23
GGTCTAACAACATGCGCACACACATGAATATTCATA [CACACA_site1539] | 8.81 ± 0.49
TTTCAATTTATCAGTGTGCACAAAAATAAAATAAAA | 10.88 ± 0.028
ACTAATAATTTGTCGGTGCATAAAATTATTTTTATT [GTGCAC_site9840] | 10.8 ± 0.43
AGAATTTTATTATATTGTACTTTTTATAAACCTTGT [XGTACX_site7495] | 7.7 ± 0.71
TTAACAAAATTTTTAACACACAAAAAAAAAAAAAAA [CACACA_site1828] | 8.2 ± 0.8
ACGCAATATTAACAAGTGCATTATAACACATAACAT | 11.3 ± 0.61
GGAAGCTAATTACACACATGCATATTTTTTTTTCAA [TGCATGCA_site548] | 8.16 ± 0.83
TTTATATCATTACAAGTGCATATCATCATAAATTCT [GTGCAC_site9878] | 8.81 ± 0.3

Sequence | gcPBM binding intensity (ln)
GTATTCATGCTAAAGGTGCAATAATTTTTATAATAA [GTGCAC_site9603] | 11.5 ± 0.61
AATGAGAATTTTATTACACACTTTAATATATTTTCA [CACACA_site784] | 7.7 ± 0.53
ATTATGCACCAACACACACACACACTCCTAAAAAAT [CACACA_site8822] | 11.4 ± 0.95
AAAATAATATAAATAATATAAGTGAGCATATATATA [TGCATGCA_negctrl_site527] | 7.92 ± 0.72
GTTAAAATTTGTCAATGTACAGAAATAATAAAAAAA [XGTACX_site1879] | 7.97 ± 0.62
GTTGAAATAAAATTAGTGCATATATAAATATATATA | 10.2 ± 0.17
ACTATTAAGAATAAAGAAATATGTAATTGTATTTAA [CACACA_negctrl_site516] | 7.43 ± 0.59
TATAAATCTATAAATGCACACAAGGGAAGAAAAACG [CACACA_site2965] | 9.46 ± 0.26
ATATTATGTGATTGTGCACACTGGAGATTTTTTTTA [CACACA_site1453] | 10.9 ± 0.17
TTTTGTTATTTTTCAGTGCAATATGATAATAATATA | 10.5 ± 0.46
AAAAATGGAATTATCTGTACATATATAGTTTTTAAA [XGTACX_site5580] | 7.44 ± 0.33
TTAAAAGTAAGCAAAGTGCATATAACAAAAGTAAAG | 10.01 ± 0.092
TGGTTTATTTATTAAGTGCATAAATGCAATATATAT | 10.6 ± 0.44
AATTATACGAAATAAAACTTAATAGACAAAAAATTA [CACACA_negctrl_site1384] | 7.54 ± 0.63
TGTGTGTGTTCATGGGTGCTTTAATACTATTATAGG [GTGCAC_site9465] | 11 ± 0.61
ATATGATCATAAAACACACACACAAAAAAAAAAAAA [CACACA_site1806] | 7.95 ± 0.75
ACAAGTTTTTTTTTATCACACACAAAAAAAAAAATA [CACACA_site8377] | 7.9 ± 0.44
TGTGAAAATTATGGGGCATGCAATACTTTAAAAATA [TGCATGCA_site653] | 7.98 ± 0.72
ATAATTATTCTTATGGTGCACTGAATATACATGTTG [GTGCAC_site9760] | 11.1 ± 0.47
ACCCTATTTATATATACACACACATATATAAATAAA [CACACA_site8980] | 8.24 ± 0.36
TGATATAAAATTAAAGTGCAAAAAAAAAATAAAAAA | 10.06 ± 0.078
TTTTGATTAAGTGAATTTTTTTATTTATATAAATAT [TGCATGCA_negctrl_site479] | 7.54 ± 0.56
AATTTTCCATAGATTGTGCACAAATTTTTATTTTGT | 10.9 ± 0.2
TATTCCTATATAAAGACACACATATGTAACTACGAT [CACACA_site4139] | 7.68 ± 0.59

Sequence | gcPBM binding intensity (ln)
ATATATTTTTATGTAGTGCATTTAAATAATAAATGC | 10.7 ± 0.55
CTTGAAAAAATAAAAACACACAATGTGTTTTTGAAT [CACACA_site3283] | 7.42 ± 0.68
TAGAATGTATGTAGTGCACACCTCTATAATATATTA [CACACA_site1873] | 11.3 ± 0.6
AATTAACCCTAATTTTGTACATATTCCTTTTCTCAT [XGTACX_site46] | 7.92 ± 1
ATATAATATTTTAGAGTGCACCGATAACAATAAATA [GTGCAC_site9754] | 10.4 ± 0.17
AAAAATGAATTATTTTGTACATATATATATATATAT [XGTACX_site3410] | 9.48 ± 0.54
ATTTATATAAAGAATGTACACACAGAAATGCACCCA [CACACA_site8715] | 11 ± 0.83
AAATTAAAATATAATACACACATAAAAAAAAAATCA [CACACA_site5918] | 7.68 ± 0.61
CTTTATAAAATAAGAGTGCGTTATATTGAATTGTAT [GTGCAC_site9390] | 10.9 ± 0.6
TTAGAAAAATTATATATACACACTTATATTTATATA [CACACA_site2821] | 7.28 ± 0.4
ATATATATATATGAAAGTACACATCTATTTTTTCTT [XGTACX_site6059] | 9.29 ± 0.18
TTATCATTTGCCATTGTGCACTTATATGCTCACATT | 10.97 ± 0.028
ATACGTGGGCAAAAAGTGCATATAATCAAAAAAAAA [GTGCAC_site9961] | 10.4 ± 0.11
AAAATTTAATATAATGCACACATAAAAAAAAAAAAA [CACACA_site7923] | 11 ± 0.93
TCCTTATAAATATATATATAATATATATATATATAT [CACACA_negctrl_site293] | 8.86 ± 0.2
AACTCATAGGAGTGTGCACACAAAAAATTAAAAAAA [CACACA_site8996] | 9.52 ± 0.42
GAATGTAAATATTAAAGTACACAGAATATATCTTCA [XGTACX_site8149] | 7.79 ± 0.16
ATTTACCCTTGCCATGCACACTTTTTTATAGAAAAT [CACACA_site5857] | 8.95 ± 0.44
ATAAGTATAAGAATCAGTACACAGTTTCTACATACT [XGTACX_site5834] | 7.56 ± 0.51
AGATATTATAATTAATGTACAAAAAGAAAAAATAGA [XGTACX_site8964] | 7.86 ± 0.64
TTTGGGTATACACATACATGCATGTCCTTATATATA [TGCATGCA_site84] | 7.86 ± 0.63
TATATATGTATAAGAGTGCATATGCATATATGTATA [GTGCAC_site9692] | 9.85 ± 0.014
